Legend:
[1] = tested on: Epidermal growth factor receptor (Homo sapiens), P00533 [T790M]; details: at 1 µM
[2] = tested on: Epidermal growth factor receptor (Homo sapiens), P00533 [L858R,T790M]; details: at 0.1 µM
[3] = tested on: Epidermal growth factor receptor (Homo sapiens), P00533 [L858R,T790M]; details: at 1 µM
[4] = target: Ephrin type-A receptor 2 (Homo sapiens) (UniProt P29317); details: at 0.1 µM
[5] = target: Ephrin type-A receptor 2 (Homo sapiens) (UniProt P29317); details: at 1 µM
[6] = target: T1, Ephrin type-A receptor 3 (Homo sapiens) (UniProt P29320); details: at 0.1 µM
T1 sequence (whole entry): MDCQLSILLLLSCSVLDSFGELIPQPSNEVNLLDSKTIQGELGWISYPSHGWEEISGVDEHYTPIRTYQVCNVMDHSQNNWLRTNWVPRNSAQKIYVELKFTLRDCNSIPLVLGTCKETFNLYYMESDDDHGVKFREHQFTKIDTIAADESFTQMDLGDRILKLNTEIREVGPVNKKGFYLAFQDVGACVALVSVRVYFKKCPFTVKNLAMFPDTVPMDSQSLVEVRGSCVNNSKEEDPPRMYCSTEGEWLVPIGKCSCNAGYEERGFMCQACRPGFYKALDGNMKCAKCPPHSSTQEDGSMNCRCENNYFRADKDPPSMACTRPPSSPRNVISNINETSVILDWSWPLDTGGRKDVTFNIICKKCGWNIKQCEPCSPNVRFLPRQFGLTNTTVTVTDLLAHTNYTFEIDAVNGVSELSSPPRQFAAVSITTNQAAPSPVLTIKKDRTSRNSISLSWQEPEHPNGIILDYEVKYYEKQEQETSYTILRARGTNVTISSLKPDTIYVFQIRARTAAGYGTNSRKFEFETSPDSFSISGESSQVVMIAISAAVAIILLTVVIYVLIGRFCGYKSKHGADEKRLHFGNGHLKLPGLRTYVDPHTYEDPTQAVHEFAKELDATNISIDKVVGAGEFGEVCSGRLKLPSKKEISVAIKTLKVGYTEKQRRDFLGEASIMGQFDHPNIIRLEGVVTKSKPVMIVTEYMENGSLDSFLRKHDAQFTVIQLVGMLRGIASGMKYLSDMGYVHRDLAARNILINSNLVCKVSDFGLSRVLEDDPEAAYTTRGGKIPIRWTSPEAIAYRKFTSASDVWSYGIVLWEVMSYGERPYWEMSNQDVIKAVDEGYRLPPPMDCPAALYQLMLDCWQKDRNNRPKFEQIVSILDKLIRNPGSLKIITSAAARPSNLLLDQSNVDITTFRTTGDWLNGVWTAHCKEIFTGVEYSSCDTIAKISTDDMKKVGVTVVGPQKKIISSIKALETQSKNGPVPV

[7] = target: T1, Ephrin type-A receptor 3 (Homo sapiens); details: at 1 µM
[8] = target: Ephrin type-A receptor 4 (Homo sapiens) (UniProt P54764); details: at 0.1 µM
[9] = target: Ephrin type-A receptor 4 (Homo sapiens) (UniProt P54764); details: at 1 µM
[10] = target: T2, Ephrin type-B receptor 2 (Homo sapiens) (UniProt P29323); details: at 0.1 µM
T2 sequence (whole entry): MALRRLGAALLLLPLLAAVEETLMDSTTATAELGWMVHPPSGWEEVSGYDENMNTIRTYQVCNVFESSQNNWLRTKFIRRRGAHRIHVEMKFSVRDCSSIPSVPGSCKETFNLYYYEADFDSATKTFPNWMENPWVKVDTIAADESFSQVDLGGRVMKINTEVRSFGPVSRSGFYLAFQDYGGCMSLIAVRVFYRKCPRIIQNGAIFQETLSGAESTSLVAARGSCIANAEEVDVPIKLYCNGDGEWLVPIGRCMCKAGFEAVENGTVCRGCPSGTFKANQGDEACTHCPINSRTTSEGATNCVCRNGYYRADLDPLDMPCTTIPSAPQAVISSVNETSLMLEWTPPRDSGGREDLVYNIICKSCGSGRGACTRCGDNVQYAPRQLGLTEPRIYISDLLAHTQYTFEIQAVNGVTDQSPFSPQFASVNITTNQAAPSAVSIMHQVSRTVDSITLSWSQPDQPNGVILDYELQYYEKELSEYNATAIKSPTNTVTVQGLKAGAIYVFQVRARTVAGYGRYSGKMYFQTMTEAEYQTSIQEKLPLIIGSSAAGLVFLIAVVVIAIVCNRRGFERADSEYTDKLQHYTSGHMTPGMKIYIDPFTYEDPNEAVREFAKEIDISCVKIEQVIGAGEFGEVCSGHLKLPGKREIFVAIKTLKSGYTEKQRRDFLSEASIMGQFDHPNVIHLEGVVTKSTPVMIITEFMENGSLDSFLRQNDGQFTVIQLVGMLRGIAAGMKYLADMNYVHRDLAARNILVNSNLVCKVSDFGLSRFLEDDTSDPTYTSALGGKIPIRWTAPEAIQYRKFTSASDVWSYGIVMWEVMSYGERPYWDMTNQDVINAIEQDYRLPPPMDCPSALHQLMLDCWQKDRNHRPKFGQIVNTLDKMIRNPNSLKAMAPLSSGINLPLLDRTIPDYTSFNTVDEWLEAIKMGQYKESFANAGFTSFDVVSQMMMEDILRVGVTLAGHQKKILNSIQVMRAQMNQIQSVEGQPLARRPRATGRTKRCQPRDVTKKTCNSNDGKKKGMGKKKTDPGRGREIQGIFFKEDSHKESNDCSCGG

[11] = target: T2, Ephrin type-B receptor 2 (Homo sapiens); details: at 1 µM
[12] = target: T3, Ephrin type-B receptor 3 (Homo sapiens) (UniProt P54753); details: at 0.1 µM
T3 sequence (whole entry): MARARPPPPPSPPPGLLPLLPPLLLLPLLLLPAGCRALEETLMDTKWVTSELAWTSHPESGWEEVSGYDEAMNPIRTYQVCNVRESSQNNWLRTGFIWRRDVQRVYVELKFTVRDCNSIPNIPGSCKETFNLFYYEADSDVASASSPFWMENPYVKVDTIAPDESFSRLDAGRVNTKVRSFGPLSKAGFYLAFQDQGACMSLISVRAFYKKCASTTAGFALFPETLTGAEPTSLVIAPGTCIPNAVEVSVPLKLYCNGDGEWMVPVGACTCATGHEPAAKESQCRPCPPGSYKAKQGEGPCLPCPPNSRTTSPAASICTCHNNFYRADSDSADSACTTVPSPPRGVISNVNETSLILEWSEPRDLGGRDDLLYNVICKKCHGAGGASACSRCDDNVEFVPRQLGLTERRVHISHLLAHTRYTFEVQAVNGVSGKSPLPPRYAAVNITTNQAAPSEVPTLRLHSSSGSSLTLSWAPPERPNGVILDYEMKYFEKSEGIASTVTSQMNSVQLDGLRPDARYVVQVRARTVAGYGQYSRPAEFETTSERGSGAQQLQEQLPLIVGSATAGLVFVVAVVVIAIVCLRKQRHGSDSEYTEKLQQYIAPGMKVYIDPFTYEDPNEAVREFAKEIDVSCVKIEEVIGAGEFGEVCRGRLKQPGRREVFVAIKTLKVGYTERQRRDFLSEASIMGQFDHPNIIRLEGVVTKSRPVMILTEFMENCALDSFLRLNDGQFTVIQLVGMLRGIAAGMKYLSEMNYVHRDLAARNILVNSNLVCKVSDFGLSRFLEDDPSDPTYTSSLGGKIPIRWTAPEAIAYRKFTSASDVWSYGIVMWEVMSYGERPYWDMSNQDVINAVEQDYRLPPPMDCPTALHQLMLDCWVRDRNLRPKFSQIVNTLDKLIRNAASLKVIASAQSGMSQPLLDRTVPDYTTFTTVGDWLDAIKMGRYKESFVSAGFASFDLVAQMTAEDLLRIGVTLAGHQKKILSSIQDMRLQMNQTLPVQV

[13] = target: T3, Ephrin type-B receptor 3 (Homo sapiens); details: at 1 µM
[14] = target: T4, Ephrin type-B receptor 4 (Homo sapiens) (UniProt P54760); details: at 0.1 µM
T4 sequence (whole entry): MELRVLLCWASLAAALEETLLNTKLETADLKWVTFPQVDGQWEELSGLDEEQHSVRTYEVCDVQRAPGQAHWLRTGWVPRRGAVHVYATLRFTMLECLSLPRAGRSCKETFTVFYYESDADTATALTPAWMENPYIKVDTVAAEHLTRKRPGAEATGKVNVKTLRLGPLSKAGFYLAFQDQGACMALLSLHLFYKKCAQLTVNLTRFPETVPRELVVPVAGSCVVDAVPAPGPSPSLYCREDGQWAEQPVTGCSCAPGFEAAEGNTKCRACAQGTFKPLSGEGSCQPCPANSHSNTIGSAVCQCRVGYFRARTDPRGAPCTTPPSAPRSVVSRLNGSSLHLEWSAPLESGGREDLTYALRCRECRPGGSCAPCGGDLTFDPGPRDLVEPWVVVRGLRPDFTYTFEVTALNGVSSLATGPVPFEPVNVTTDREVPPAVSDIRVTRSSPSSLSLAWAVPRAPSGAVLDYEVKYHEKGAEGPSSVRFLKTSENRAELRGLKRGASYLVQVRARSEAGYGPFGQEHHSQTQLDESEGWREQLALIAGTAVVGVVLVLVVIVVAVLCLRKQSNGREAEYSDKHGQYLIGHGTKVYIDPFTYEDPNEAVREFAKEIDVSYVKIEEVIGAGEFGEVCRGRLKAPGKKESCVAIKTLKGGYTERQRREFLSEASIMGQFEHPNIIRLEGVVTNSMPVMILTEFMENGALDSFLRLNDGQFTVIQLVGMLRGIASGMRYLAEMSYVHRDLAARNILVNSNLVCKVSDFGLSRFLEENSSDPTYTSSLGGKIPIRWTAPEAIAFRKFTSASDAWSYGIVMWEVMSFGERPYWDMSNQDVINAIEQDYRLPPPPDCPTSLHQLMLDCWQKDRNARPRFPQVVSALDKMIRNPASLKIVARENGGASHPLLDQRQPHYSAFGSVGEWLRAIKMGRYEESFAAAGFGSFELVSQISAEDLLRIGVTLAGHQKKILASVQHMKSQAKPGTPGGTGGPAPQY

[15] = target: T4, Ephrin type-B receptor 4 (Homo sapiens); details: at 1 µM
[16] = target: Receptor tyrosine-protein kinase erbB-2 (Homo sapiens) (UniProt P04626); details: at 0.1 µM
[17] = target: Receptor tyrosine-protein kinase erbB-2 (Homo sapiens) (UniProt P04626); details: at 1 µM
[18] = target: Receptor tyrosine-protein kinase erbB-4 (Homo sapiens) (UniProt Q15303); details: at 0.1 µM
[19] = target: Receptor tyrosine-protein kinase erbB-4 (Homo sapiens) (UniProt Q15303); details: at 1 µM
[20] = target: Tyrosine-protein kinase Fer (Homo sapiens) (UniProt P16591); details: at 0.1 µM;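 also: reported figures are averaged percent inhibition of FER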

Epidermal growth factor receptor (Homo sapiens), P00533 [T790M], sequence (P00533 whole entry T790M): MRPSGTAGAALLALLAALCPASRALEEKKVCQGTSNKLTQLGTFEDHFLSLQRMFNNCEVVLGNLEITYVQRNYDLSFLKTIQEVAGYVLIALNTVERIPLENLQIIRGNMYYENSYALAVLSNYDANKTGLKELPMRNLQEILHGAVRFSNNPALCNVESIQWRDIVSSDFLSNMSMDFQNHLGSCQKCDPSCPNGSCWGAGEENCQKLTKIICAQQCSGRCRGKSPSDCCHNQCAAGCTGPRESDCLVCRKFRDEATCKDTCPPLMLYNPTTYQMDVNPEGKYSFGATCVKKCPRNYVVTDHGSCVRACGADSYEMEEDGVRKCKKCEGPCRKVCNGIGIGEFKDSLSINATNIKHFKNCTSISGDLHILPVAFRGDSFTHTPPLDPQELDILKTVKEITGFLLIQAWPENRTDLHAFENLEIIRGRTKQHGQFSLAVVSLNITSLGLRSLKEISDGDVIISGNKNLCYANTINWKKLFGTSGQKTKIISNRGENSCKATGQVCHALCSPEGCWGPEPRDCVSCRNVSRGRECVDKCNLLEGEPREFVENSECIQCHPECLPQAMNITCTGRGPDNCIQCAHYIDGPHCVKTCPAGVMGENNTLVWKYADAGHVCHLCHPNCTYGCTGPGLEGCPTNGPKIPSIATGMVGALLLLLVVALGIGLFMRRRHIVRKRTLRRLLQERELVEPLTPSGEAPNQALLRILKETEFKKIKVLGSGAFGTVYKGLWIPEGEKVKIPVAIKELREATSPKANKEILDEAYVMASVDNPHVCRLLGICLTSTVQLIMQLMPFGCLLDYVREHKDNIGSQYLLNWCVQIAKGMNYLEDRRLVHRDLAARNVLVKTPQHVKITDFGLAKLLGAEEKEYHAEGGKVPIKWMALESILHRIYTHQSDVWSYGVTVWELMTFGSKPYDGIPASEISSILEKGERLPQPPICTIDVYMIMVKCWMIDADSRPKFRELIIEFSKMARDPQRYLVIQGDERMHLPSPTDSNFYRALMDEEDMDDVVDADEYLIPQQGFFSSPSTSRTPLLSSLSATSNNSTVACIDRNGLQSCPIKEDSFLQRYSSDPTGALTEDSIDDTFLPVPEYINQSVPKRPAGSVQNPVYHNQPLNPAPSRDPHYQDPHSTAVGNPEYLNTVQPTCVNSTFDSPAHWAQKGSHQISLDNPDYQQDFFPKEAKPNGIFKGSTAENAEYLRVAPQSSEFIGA
Receptor tyrosine-protein kinase erbB-4 (Homo sapiens), sequence (Q15303 whole entry): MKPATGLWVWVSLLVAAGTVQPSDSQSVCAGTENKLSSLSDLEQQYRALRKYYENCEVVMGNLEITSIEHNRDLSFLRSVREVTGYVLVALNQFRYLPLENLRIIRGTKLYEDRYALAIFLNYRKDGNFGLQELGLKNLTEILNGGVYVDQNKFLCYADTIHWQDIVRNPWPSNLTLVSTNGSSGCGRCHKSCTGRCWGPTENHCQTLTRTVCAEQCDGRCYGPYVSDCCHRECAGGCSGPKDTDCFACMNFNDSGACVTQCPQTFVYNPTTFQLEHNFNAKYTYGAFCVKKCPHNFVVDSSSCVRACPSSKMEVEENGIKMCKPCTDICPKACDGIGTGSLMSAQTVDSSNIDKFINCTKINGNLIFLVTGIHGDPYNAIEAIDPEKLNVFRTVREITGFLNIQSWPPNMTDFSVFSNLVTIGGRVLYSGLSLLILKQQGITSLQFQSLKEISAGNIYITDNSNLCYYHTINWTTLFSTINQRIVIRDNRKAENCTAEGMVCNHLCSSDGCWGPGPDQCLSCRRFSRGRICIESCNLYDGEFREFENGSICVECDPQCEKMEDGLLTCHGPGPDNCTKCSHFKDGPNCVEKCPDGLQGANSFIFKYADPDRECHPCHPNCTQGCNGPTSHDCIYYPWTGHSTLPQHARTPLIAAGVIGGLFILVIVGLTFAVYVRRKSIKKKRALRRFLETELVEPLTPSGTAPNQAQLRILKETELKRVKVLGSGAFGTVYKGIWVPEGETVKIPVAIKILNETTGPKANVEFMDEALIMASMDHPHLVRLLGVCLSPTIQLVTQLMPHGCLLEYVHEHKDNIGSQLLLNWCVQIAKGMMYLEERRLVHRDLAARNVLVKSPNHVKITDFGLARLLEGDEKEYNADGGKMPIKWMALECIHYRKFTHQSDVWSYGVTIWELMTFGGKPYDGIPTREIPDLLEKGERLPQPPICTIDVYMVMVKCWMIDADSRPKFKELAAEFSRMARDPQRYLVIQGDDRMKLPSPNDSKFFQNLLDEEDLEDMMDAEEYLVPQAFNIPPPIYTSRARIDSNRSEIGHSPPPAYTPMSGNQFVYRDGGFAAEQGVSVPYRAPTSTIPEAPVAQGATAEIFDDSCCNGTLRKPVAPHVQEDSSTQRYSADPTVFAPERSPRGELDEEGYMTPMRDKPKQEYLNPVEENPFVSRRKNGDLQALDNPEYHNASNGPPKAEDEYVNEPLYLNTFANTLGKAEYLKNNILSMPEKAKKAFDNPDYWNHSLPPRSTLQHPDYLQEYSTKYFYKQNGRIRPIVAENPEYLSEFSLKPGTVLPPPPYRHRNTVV
Epidermal growth factor receptor (Homo sapiens), P00533 [L858R,T790M], sequence (P00533 whole entry T790M/L858R, looked up): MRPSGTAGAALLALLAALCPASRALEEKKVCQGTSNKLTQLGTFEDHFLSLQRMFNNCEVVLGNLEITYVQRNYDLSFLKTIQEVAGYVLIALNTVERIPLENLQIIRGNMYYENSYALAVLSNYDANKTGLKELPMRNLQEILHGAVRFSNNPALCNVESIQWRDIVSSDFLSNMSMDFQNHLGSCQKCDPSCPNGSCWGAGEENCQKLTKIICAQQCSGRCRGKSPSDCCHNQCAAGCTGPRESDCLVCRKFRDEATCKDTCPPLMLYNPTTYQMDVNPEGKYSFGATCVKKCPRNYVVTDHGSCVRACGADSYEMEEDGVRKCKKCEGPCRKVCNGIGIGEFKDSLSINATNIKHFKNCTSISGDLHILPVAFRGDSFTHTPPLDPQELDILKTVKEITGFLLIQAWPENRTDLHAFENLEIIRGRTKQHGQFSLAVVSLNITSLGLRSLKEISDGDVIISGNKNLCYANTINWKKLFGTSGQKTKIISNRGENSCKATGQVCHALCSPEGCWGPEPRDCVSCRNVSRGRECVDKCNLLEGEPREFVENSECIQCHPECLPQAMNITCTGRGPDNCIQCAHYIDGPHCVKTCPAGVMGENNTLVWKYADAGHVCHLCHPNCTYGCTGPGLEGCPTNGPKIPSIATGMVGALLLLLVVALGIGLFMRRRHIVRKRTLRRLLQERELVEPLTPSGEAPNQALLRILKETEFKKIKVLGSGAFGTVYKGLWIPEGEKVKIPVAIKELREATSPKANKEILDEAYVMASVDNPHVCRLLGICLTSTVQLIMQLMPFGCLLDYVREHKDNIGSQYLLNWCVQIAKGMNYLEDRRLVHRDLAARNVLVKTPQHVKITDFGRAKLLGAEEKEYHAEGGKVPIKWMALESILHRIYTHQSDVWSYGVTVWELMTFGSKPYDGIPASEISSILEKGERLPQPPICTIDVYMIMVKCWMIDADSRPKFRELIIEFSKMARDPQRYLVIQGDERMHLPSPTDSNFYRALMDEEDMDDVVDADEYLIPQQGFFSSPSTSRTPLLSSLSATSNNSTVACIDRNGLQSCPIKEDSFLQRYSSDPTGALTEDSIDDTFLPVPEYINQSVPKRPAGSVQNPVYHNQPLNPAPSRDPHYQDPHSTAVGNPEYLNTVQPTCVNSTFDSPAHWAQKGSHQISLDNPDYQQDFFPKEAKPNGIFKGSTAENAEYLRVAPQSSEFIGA
Receptor tyrosine-protein kinase erbB-2 (Homo sapiens), sequence (P04626 whole entry): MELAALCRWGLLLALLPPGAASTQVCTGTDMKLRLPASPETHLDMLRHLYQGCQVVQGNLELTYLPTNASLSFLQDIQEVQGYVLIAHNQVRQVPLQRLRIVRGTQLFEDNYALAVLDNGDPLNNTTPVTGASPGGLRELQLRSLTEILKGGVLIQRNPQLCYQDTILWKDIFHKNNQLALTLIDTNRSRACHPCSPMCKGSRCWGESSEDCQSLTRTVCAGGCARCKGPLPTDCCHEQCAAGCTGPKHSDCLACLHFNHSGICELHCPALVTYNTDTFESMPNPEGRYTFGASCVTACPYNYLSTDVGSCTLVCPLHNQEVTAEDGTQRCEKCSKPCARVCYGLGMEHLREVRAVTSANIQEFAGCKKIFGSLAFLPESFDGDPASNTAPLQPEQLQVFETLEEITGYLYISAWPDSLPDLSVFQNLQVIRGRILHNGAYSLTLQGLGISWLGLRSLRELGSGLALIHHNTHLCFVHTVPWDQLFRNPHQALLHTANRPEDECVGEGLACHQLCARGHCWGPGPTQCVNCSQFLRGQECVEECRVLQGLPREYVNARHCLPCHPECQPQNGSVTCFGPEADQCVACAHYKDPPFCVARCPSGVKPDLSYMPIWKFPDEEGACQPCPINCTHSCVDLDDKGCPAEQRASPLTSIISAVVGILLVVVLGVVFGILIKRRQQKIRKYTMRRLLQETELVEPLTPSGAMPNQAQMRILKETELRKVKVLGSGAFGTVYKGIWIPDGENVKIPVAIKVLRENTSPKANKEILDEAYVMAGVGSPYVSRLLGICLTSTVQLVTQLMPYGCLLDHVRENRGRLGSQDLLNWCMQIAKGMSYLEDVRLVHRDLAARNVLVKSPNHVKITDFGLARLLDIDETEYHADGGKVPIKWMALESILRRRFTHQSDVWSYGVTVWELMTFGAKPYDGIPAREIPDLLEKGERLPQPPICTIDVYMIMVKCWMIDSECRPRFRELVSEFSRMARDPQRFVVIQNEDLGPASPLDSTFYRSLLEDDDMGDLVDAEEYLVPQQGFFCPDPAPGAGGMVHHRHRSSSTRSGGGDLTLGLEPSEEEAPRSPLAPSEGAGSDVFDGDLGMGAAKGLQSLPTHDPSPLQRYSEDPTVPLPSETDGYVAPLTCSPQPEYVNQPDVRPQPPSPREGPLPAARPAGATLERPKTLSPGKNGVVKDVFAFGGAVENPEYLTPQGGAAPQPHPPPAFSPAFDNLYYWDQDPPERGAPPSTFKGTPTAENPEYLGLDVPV

| SMILES | inhibition [1] | inhibition [2] | inhibition [3] | inhibition [4] | inhibition [5] | inhibition [6] | inhibition [7] | inhibition [8] | inhibition [9] | inhibition [10] | inhibition [11] | inhibition [12] | inhibition [13] | inhibition [14] | inhibition [15] | inhibition [16] | inhibition [17] | inhibition [18] | inhibition [19] | inhibition [20] |
| --- | --- | --- | --- | --- | --- | --- | --- | --- | --- | --- | --- | --- | --- | --- | --- | --- | --- | --- | --- | --- |
| COc1ccc2ncnc(Nc3ccc(OCc4ccccc4)cc3)c2c1 | 5.68% | 2.24% | 4.15% | 1.06% | 0.85% | 2.45% | 3.28% | 5.9% | 5.92% | 3.16% | 6.18% | 4.29% | 1.66% | 2.58% | 0.41% | 1.73% | 30.9% | 56.2% | 85.1% | -1.28% |
| Cc1ccc2c(c1)/C(=N/Nc1ccc(S(N)(=O)=O)cc1)C(=O)N2 | -3% | -4.55% | -2.96% | 1.34% | – | -0.01% | 2.43% | -0.11% | -5.42% | -2.4% | -1.87% | 2.46% | -0.26% | 0.65% | 0.71% | 0.1% | -4.77% | 6.45% | 7.37% | 1.02% |
| Cc1nc(-c2ccccc2)n2nc(NCCCN3CCOCC3)ncc12 | 2% | -0.39% | 3.29% | 0.3% | -0.95% | 3.7% | 4.01% | 5.25% | 8.81% | -0.43% | 7.29% | 2.93% | 3.76% | 1.32% | 4.69% | 1.95% | 5.51% | 5.53% | 11.3% | 1.34% |
| Cc1ccc2c(-c3ccnc(Nc4cccc(C(F)(F)F)c4)n3)c(-c3ccccc3)nn2n1 | 57.7% | 35.2% | 87.6% | 0.69% | 4.04% | 5.98% | 15.1% | 8.59% | 33.9% | 17.6% | 51.7% | 3.61% | 9.16% | 7.62% | 46.4% | 5.37% | 37.7% | 40.4% | 79% | -8.28% |
| CN(C)c1cc2c(Nc3ccc4c(cnn4Cc4ccccc4)c3)ncnc2cn1 | – | – | – | 0.12% | 0.17% | 3.01% | 3.25% | 6.93% | 2.96% | 2.52% | 0.46% | 4.69% | 1.55% | 0.91% | 2.11% | 53.4% | 86.6% | 91.1% | 94.6% | 1.79% |
| c1ccc(Cc2nc3ccc(Nc4ncnc5ccccc45)cc3[nH]2)cc1 | 2.67% | 1.06% | -0.39% | 1.21% | 0.81% | 4.49% | 4.41% | 9.01% | 11.7% | 8.45% | 12.8% | 3.69% | 6.08% | 1.42% | 1.8% | 2.07% | 51.6% | 98.2% | 115% | 0.32% |
| NC(=O)c1cccc(Nc2nccc(Nc3cccc(F)c3)n2)c1 | 1.97% | -1.09% | 2.58% | -0.63% | 17.9% | 0.42% | 7.65% | 5.65% | 29.1% | 3.44% | 18.1% | 2.13% | 2.83% | -0.22% | 5.23% | 0.04% | 3.14% | 5.37% | 13.2% | -2.66% |
| O=C(Nc1ccc(Oc2ccc3[nH]c(NC(=O)c4ccco4)nc3c2)cc1)Nc1cc(C(F)(F)F)ccc1F | -1.32% | 1.13% | 0.64% | 18.8% | 82.8% | 4.15% | 15.9% | 36.3% | 86.9% | 36.1% | 78.3% | 2.25% | 24.2% | 8.82% | 63.8% | -0.1% | -0.1% | -1.74% | -5.16% | 3.08% |
| N#Cc1c(NC(=O)c2ccccc2F)sc2c1CCCC2 | -1.31% | -0.25% | -0.34% | -2.61% | -2.44% | -3.2% | -1.65% | -3.04% | -0.99% | -7.95% | -0.34% | 3.63% | 0.77% | -2.29% | 0.07% | -3.55% | 1.39% | -2.08% | 0.66% | -1.19% |
